Inconclusive results are not listed. Active and inactive are the calls of the source. Calls follow the shape of the dose curve; as a rule, active = well fitted curve in the direction sought with a large enough effect; inconclusive = small, poorly fitted or top-dose-only effect, or another doubt; inactive = no such curve, though single readings can be large; an effect the other way counts as inactive or inconclusive.

The first experiment is described as follows: qHTS Screen of the MIPE 4.0 Collection Against Ewings Sarcoma (TC32) (AID 1259256). Also: nearly all actives have a fitted effect of over 45% in size. Also: potency is read from the fitted curve at half-maximal effect.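 As to viability (percent of control): 100% = DMSO-treated cells and 0% = medium-only wells without cells.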 As to conditions: TC32 Ewing sarcoma viability, CellTiter-Glo, 48 h; series mostly up to 45.8 µM; viability (percent of control): at the top concentration. The method in brief: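 Compound titrations go onto adherent log-phase cells 4 h after seeding, incubate 48 h at 37C, then CellTiter-Glo luminescence reports viability relative to DMSO and cell-free controls.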
As for `Cn1c(N2CCCCS2(=O)=O)nc(C(=O)NCc2ccc(F)cc2)c(O)c1=O`, the Potency is 23.5 µM (active).

As to `COc1ccc2cccc(CCNC(C)=O)c2c1`, the “viability (percent of control)” value is 99.6% (inactive).

For the compound `C=C1C(=O)OC2C=C(C)CCC=C(C)CCC12` (stereo not drawn), the Potency was 20.9 µM (active).

As to `COc1cccc([C@@H](C)NCCCc2ccccc2Cl)c1`, the “viability (percent of control)” value is 140% (inactive).

For `CC(=O)OC1C(C)OC(Oc2c(-c3ccc(O)cc3)oc3cc(O)cc(O)c3c2=O)C(O)C1OC(C)=O` (stereo not drawn), the “viability (percent of control)” value is 131% (inactive).

A short description of the next experiment: Identifying Small Molecule Inhibitors of Pancreatic Cancer Stem Cells (SN12C, Adherent) (AID 1259358).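 Also: cell survival measured after 48 h of compound exposure.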 Also: potency is read from the fitted curve at half-maximal effect. As to conditions: viability/growth inhibition; series mostly up to 46.1 µM; viability (percent of control): at the top concentration. Put shortly: (§1)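 Viability is scored by CellTiter-Glo luminescence 48 h after dosing, expressed as percent activity against vehicle and no-cell references. Spheroid formats rely on cells cultured 14 days in stem cell media beforehand.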
Consider `CO[C@@H](C(=O)N1Cc2[nH]nc(NC(=O)c3ccc(N4CCN(C)CC4)cc3)c2C1)c1ccccc1`, for which the Potency is 0.743 µM (active).

Regarding `CC(C)(C)c1cc(C(=O)O)c(NC(=O)Nc2ccc3[nH]ncc3c2)s1`, the “viability (percent of control)” value is 108% (inactive).

For the compound `c1ccc2c(-c3cnn4cc(-c5ccc(N6CCNCC6)cc5)cnc34)ccnc2c1`, the Potency was 26.4 µM (active).

Take `Clc1ccc(-c2nc3sccn3c2C=NOCc2ccc(Cl)c(Cl)c2)cc1`: the “viability (percent of control)” value is 105% (inactive).

A short description of another experiment: Identifying Small Molecule Inhibitors of Pancreatic Cancer Stem Cells (A278, Adherent) (AID 1259361).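 Also: viability read after 48 h compound exposure; nearly all actives have a fitted effect of over 35% in size.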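 As to viability (% of control): 100% = DMSO-treated cells and 0% = cell-free media-only wells.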 Particulars: series mostly up to 46.1 µM; viability (% of control): at the top concentration. Put shortly: as §1
In the case of `CO[C@@H](C(=O)N1Cc2[nH]nc(NC(=O)c3ccc(N4CCN(C)CC4)cc3)c2C1)c1ccccc1`, the IC50 (viability decrease) is 0.0935 µM (active).

For the compound `CC(C)(C)c1cc(C(=O)O)c(NC(=O)Nc2ccc3[nH]ncc3c2)s1`, the “viability (% of control)” value was 100 (inactive).

In the case of `c1ccc2c(-c3cnn4cc(-c5ccc(N6CCNCC6)cc5)cnc34)ccnc2c1`, the IC50 (viability decrease) is 23.5 µM (active).

As to `Clc1ccc(-c2nc3sccn3c2C=NOCc2ccc(Cl)c(Cl)c2)cc1`, the “viability (% of control)” value is 111 (inactive).

For the origin of these results see PubChem BioAssay (NCATS).
